Data reported in PubChem BioAssay (EPA / NIEHS).
The source made the active and inactive calls. How the source made its calls: active means hit-call score of the fitted dose curve at least 0.9, where 1 is the maximum; inactive means score below 0.9.

experiment: ATG_M_06_CIS: Attagene CIS-FACTORIAL HepG2 Assay for M06 Transcription Factor (Internal Marker) (AID 2282950); conditions: HepG2 Attagene CIS-FACTORIAL M06 internal marker reporter; actives raise or lower the signal
Experimental: ATG_CIS is a cell-based, multiplexed-readout assay that uses HepG2, a human liver cell line, with measurements taken at 24 hours after chemical dosing in a 24-well plate.ATG_M_06_CIS is one of 52 assay component(s) measured or calculated from the ATG_CIS assay. It is designed to make measurements of mRNA induction, a form of inducible reporter, as detected with fluorescence intensity signals by Reverse transcription polymerase chain reaction (RT-PCR) and Capillary electrophoresis technology.Data from the assay component ATG_M_06_CIS was analyzed into 1 assay endpoint. This assay endpoint, ATG_M_06_CIS, was analyzed with bidirectional fitting relative to DMSO as the negative control and baseline of activity. Using a type of inducible reporter, measures of mRNA for gain or loss-of-signal activity can be used to understand the background control at the transcription factor-level as they relate to the gene . Furthermore, this assay endpoint can be referred to as a secondary readout, because this assay has produced multiple assay endpoints where this one serves a background control function. To generalize the intended target to other relatable targets, this assay endpoint is annotated to the background measurement intended target family, where the subfamily is internal marker.
Human liver HepG2 cells are transiently transfected with multiple reporter transcription units (MRTUs) in 6-well plates using FuGene 6 reagent (Roche; 3 ml FuGene/1 mg DNA). The MRTU constructs are regulated by a cis-regulating element (promoter). […] A major difference between the CIS and TRANS system is that in CIS activities of endogenous TFs are measured, whereas the TRANS assay evaluates changes in activities of exogenous, chimeric NR-Gal4 proteins. […] At the end of 24 hour incubation, total RNA was isolated using TriZol reagent (Invitrogen). The isolated RNA is then reverse-transcribed using oligo(dT) primer and Mo-MLV reverse transcriptase (Invitrogen) with DNAse I (Ambion) treatment for 30 min. The one-tenth of the produced cDNA was amplified by PCR using Taq DNA polymerase (Invitrogen) and two reporter sequence-specific primers. The PCR products were fluorescently labeled by primer extension with 6-arboxyfluorescein (6-FAM) 5'-labeled reporter sequence-specific primer (2 min at 95 C, 20 s at 68 C and 10 min at 72 C) and these products were digested with 5U of HpaI (New England Biolabs) for 2h at 37 C. The fragments were purified using Qiaquick PCR columns (Qiagen), analyzed on an ABI 3130xL genetic analyzer (Applied Biosystems) with peak positions identified by using a set of X-rhodamine (ROX)-labeled MapMarker1000 molecular weight standards (BioVentures). The raw capillary electrophoresis data was processed using Attagraph software (Attagene).

outcome, inactive:
CC=C1CC2C=CC1C2 (stereo not given), OCCCS, COc1ccc2nc(N)sc2c1, O=C(O)c1cc(Cl)cc([N+](=O)[O-])c1Cl, CC(=O)C=CC1C(C)=CCC(C)C1(C)C (stereo not given), c1cc(C(c2ccc(OCC3CO3)cc2)C(c2ccc(OCC3CO3)cc2)c2ccc(OCC3CO3)cc2)ccc1OCC1CO1 (stereo not given), Cc1cc(C)c(C)c(O)c1, CNC(=S)N(C)C, O=C(OCC1CCC2OC2C1)C1CCC2OC2C1 (stereo not given), CCCCCCCC(C)=O, CC/C=C\CCOC(=O)CCCCC, C[Si](C)O[Si](C)(C)O[Si](C)(C)O[Si](C)C, OCCN(CCO)c1ccccc1, [Cl][Nd]([Cl])[Cl], CC(CC=O)CCCC(C)(C)O (stereo not given), Cc1c(C)c([N+](=O)[O-])c(C(C)(C)C)c([N+](=O)[O-])c1C, O=[N+]([O-])C1(Br)COCOC1, O=C(O)Cc1c(Cl)ccc(Cl)c1Cl, Cn1c([N+](=O)[O-])cnc1COC(N)=O, C=C[Si](C)(C)O[Si](C)(C)C=C, CCOCC(=O)O, CC[C@H]1OC(=O)[C@H](C)[C@@H](O[C@H]2C[C@@](C)(OC)[C@@H](O)[C@H](C)O2)[C@H](C)[C@@H](O[C@@H]2O[C@H](C)C[C@H](N(C)C)[C@H]2O)[C@](C)(O)C[C@@H](C)C(=NOCOCCOC)[C@H](C)[C@@H](O)[C@]1(C)O, O=Nc1ccc(O)cc1, O=[N+]([O-])c1ccc(CO)cc1, CCCCCCCC/C=C\CCCCCCCC(=O)OCCO, CC(CC=O)c1ccccc1 (stereo not given), COC(=O)c1cc(Cl)ccc1[N+](=O)[O-], CCN(CCC#N)c1ccc(N=Nc2c(Cl)cc([N+](=O)[O-])cc2Cl)cc1, CCCCCCCCCCCSCC(=O)O, CCCCCC(C)O (stereo not given), CCCNC(=O)NS(=O)(=O)c1ccc(Cl)cc1, O=c1c2ccccc2oc2ccccc12, COC(=O)c1ccccc1OC, CCO[Si](C)(OCC)OCC, CCCCCCCCCCOS(=O)(=O)O, Cc1cnc(NC(=O)C2=C(O)c3ccccc3S(=O)(=O)N2C)s1, C=CC(=O)OCCOC1C2CCC1C1CC=CC12 (stereo not given), COc1cc(NC(=O)CC(C)=O)c(OC)cc1Cl, Nc1ccc(-c2ccc(F)cc2)cc1

AC50, active:
CC(C)(C)C(=O)C=Cc1ccc(Cl)cc1 148 µM
